In assay [1] the test system is Zika virus NS2B-NS3 protease (unlinked complex). Nature of the assay: Primary screen GU Rhodamine qHTS for Zika virus inhibitors: Unlinked NS2B-NS3 protease assay (AID 1347159). Note: nearly all actives have a fitted effect of over 60% in size. A digest of the protocol:
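Unlinked NS2B/NS3, 25 nM; Rhod110 peptide, 1.5 microM; compounds, up to 114 microM. Reaction run 15 min at RT in 10 mM Tris-HCl pH 8.0, 0.01% Tween 20; kinetic fluorescence change fitted with a 4-parameter Hill model.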
For orientation: In qHTS, concentration-response curves come from the screen itself.

For assay [2], the system named is Zika virus NS2B-NS3 protease (linked construct). Nature of the assay: Primary screen NINDS Rhodamine qHTS for Zika virus inhibitors (AID 1347160). Note: nearly all actives have a fitted effect of over 55% in size. A digest of the protocol: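 Single-chain NS2B-NS3 protease, 25 nM, pH 8.0; compounds preincubated 15 min. Activity: Rhodamine110 release from 1.5 microM substrate over 15 min, room temperature, data fitted to 4-parameter Hill.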

Records with an inconclusive call do not appear. Values without a mark were called inactive. Calls of active or inactive are those of the source. Calls come from the whole dose curve; as a rule, active = well fitted inhibition curve with a large enough effect; inconclusive = small, poorly fitted or top-dose-only effect; inactive = no such curve, though single readings can be large or run the other way.
% is set by controls: 0 for no effect and ±100 for the full control effect; potency is the fitted concentration of half-maximal effect.

With `CN(C)CCN(Cc1ccccc1)C(=O)c1cc(-c2ccc(F)cc2)n2nc(C(C)(C)C)cc2n1`, the Potency entry in assay [1] and in assay [2] was “inactive” in each case.

As for `C=C(C)Cn1c(SCC(=O)c2cccs2)nc2sc3c(c2c1=O)CCCC3`, the Potency entry in assay [1] and in assay [2] was “inactive” throughout.

For the compound `COc1c2c(nc3occc13)C(CC=C(C)C)(OC)C(O)CC2` (stereo not given), the Potency entry in assay [1] and in assay [2] was “inactive” throughout.

As for `CC(C)(C)Oc1ccc(OCC2Cc3ccccc3CN2C(=O)c2cccc3ccccc23)cc1` (stereo not given), the Potency result in assay [1] and in assay [2] was “inactive” each time.

For `Cc1cc(C(=O)Nc2cc(Nc3ccc4c(/C=C/c5ccccn5)n[nH]c4c3)ccc2F)n(C)n1`, the Potency result in assay [1] and in assay [2] was “inactive” throughout.

With `O=[N+]([O-])c1ccc(Oc2ccc3c(c2)CCC(c2ccccc2)O3)nc1` (stereo not given), the Potency result in assay [1] and in assay [2] was “inactive” in each case.

On to `C=C1CC[C@@H](O)[C@]2(C)C[C@H]3OC(=O)C(=C)[C@H]3CC12` (stereo not given in full), for which the Potency result in assay [1] and in assay [2] was “inactive” throughout.

Turning to `N#Cc1ccc(Nc2nc(-c3ccc(O)cc3O)cs2)cc1C(F)(F)F`, the Potency in assay [1] is 10 µM (active); in assay [2], 17.8 µM (active).

Consider `Nc1nc2c(c(N3CC[C@@H](N)C3)n1)CCCc1ccccc1-2`, for which the Potency entry in assay [1] and in assay [2] was “inactive” throughout.

As for `CC(=O)O[C@@H]1C[C@@]23C[C@@]24CC[C@H](O[C@@H]2OC[C@H](O)[C@H](O)[C@H]2O)C(C)(C)[C@@H]4CC[C@H]3[C@]2(C)[C@@H](O)C34O[C@H](C[C@@H](C)[C@@H]3[C@@]12C)[C@@H](C(C)(C)O)O4`, the Potency result in assay [1] and in assay [2] was “inactive” each time.

As for `CC1OC(OC2C(O)COC(O[C@@H]3[C@@H](O)[C@@H](O)[C@H](OC4C(OC(=O)[C@]56CCC(C)(C)CC5C5=CCC7[C@@]8(C)C[C@H](O)[C@H](OC9OC(CO)C(O)C(O)C9O)[C@@](C)(CO)C8[C@H](O)C[C@@]7(C)[C@]5(C)CC6)OCC(O)C4O)O[C@H]3C)C2O)C(O)C(O)C1O` (stereo not given in full), the activity change, negative = inhibition in assay [1] is 8.24% [at 19.1 µM]. For the same compound, in assay [2], the outcome was “inactive [at 10.7 µM]”.

As for `O=C(c1ccc(OC(F)F)c(C#Cc2ccccn2)c1)N1Cc2cccnc2C1`, the Potency result in assay [1] and in assay [2] was “inactive” throughout.

On to `CC(=O)N[C@H]1[C@H](O[C@H]2CC[C@@]3(C)C(CC[C@]4(C)C3CC=C3C5CC(C)(C)CC[C@]5(C(=O)O)C(O)C[C@]34C)C2(C)C)O[C@H](CO[C@@H]2O[C@H](C)[C@H](O)[C@H](O)[C@H]2O[C@@H]2OC[C@@H](O)[C@H](O)[C@H]2O)[C@@H](O)[C@@H]1O` (stereo not given in full), for which the Potency entry in assay [1] and in assay [2] was “inactive” in each case.

As for `O=C(Nc1ccnc(NC(=O)C2CC2)c1)c1c(Cl)cccc1Cl`, the Potency entry in assay [1] and in assay [2] was “inactive” in each case.

`C=C1CC[C@@H]2[C@](C)(CO)[C@H](O)CC[C@@]2(C)[C@@H]1CC(=O)C1=CCOC1=O`: the Potency result in assay [1] and in assay [2] was “inactive” throughout.

Turning to `Fc1ccc(N2CCN(CCC3OCCc4ccccc43)CC2)cc1` (stereo not given), the Potency entry in assay [1] and in assay [2] was “inactive” each time.

With `C=C1C(=O)OC2/C=C(\C)CC3C=C(CC/C=C(\C)CCC12)C(=O)O3` (stereo not given), the Potency result in assay [1] and in assay [2] was “inactive” throughout.

For `CCOC(=O)N1c2ccc(C(F)(F)F)cc2C(N(Cc2cc(C(F)(F)F)cc(C(F)(F)F)c2)C(=O)OC)CC1CC` (stereo not given), the Potency entry in assay [1] and in assay [2] was “inactive” in each case.

Consider `O=C(Nc1cccnc1)c1cc(-c2ccnc(F)c2)ccc1OCc1ccccc1`, for which the Potency entry in assay [1] and in assay [2] was “inactive” each time.

Regarding `CC(C)C(C)C(O)C1CC23CC(=O)C4(O)C(=C2CCC3C1C)C=CC1(O)CC(O)CCC14C` (stereo not given), the Potency entry in assay [1] and in assay [2] was “inactive” in each case.

As to `Cc1csc2c(N[C@@H](C)CN3CCN(S(=O)(=O)c4ccc(Cl)c(Cl)c4)CC3)ncnc12`, the Potency result in assay [1] and in assay [2] was “inactive” each time.

As for `CCN1CCN(Cc2ccc(C(=O)Nc3ccc(C)c(Oc4ccc5c(c4)CC(=O)N5)c3)cc2C(F)(F)F)CC1`, the Potency result in assay [1] and in assay [2] was “inactive” each time.

For the compound `CCC(C)CNCC(=O)N1CCc2sccc2C1COc1cccc(C)c1` (stereo not given), the Potency entry in assay [1] and in assay [2] was “inactive” each time.

As for `C=C1C(=O)O[C@@H]2/C=C(/C)[C@@H](OC(C)=O)C/C=C(\C)C[C@@H](OC(=O)/C(=C/CO)CO)[C@@H]12`, the Potency entry in assay [1] and in assay [2] was “inactive” each time.

Regarding `CCn1c(N)c(C(=O)NC)c(=O)c2ccc(C#CC(C)(O)COC)nc21` (stereo not given), the Potency entry in assay [1] and in assay [2] was “inactive” each time.

With `Cc1cc(C(=O)Nc2cc(Oc3ccc4nc(NC(=O)C5CC5)cn4n3)ccc2C)n(C)n1`, the Potency entry in assay [1] and in assay [2] was “inactive” in each case.

Take `CCOc1cccc(NC(=O)c2ccc(N3CCCC3)c(C(F)(F)F)c2)c1`: the Potency result in assay [1] and in assay [2] was “inactive” each time.

As for `C=CC(=O)Nc1cccc(Nc2nc(Nc3ccc(OCCOC)cc3)ncc2F)c1`, the Potency entry in assay [1] and in assay [2] was “inactive” throughout.

Consider `N#Cc1cnc2c(Cl)cc(NCc3cn(CCN4CCCCCC4)nn3)cc2c1Nc1ccc(F)c(Cl)c1`, for which the Potency result in assay [1] and in assay [2] was “inactive” in each case.

Turning to `Cc1nnc(-c2ccc(-c3ccc(C(=O)Nc4ccc(O)c(N5CCN(C)CC5)c4)cc3)c(C)c2)o1`, the Potency entry in assay [1] and in assay [2] was “inactive” each time.

Source of the values: PubChem BioAssay (NCATS).
